The results in this text go back to PubChem BioAssay.

A word on the inhibition: it is the relative decrease from the control value, in per cent.

A short description of assay [1]: antimalarial activity against Dd2 strain (AID 2302;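 active = growth inhibition above 50% at the single 2 µM test dose, taken to imply half-maximal potency below 2 µM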;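 also: 0% = DMSO untreated growth and 100% = chloroquine plus artemisinin killed control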). The settings on record: P. falciparum Dd2 in RBCs, LDH growth readout, 72 h; at 2 µM; active compounds read high.
Assay [2] can be described thus: HepG2 cytotoxicity, primary screen, cytotoxicity control for P. falciparum antimalarial project, cell-based, ATP luminescence (AID 2303;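 active = inhibition above 50%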;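 also: 0% = DMSO wells and 100% = digitonin-killed cells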). The settings on record: HepG2 viability, 24-48 h, at 10 µM, active compounds read high.
For assay [3], the target named is L-lactate dehydrogenase (Plasmodium falciparum (isolate CDC / Honduras)) (UniProt Q27743). In words: PfLDH activity inhibition – cell lysate, 3D7 strain, counter-screen for P. falciparum growth inhibition project (AID 2304).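 Also: 0% = vehicle and 100% = reference inhibitor.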 The settings on record: P. falciparum 3D7 crude extract, LDH APAD/NBT absorbance; at 2 µM; active compounds read high. For orientation: A counterscreen serves to expose hits that act by an unwanted route or on another target.
L-lactate dehydrogenase (Plasmodium falciparum (isolate CDC / Honduras)), sequence (Q27743 whole entry, looked up): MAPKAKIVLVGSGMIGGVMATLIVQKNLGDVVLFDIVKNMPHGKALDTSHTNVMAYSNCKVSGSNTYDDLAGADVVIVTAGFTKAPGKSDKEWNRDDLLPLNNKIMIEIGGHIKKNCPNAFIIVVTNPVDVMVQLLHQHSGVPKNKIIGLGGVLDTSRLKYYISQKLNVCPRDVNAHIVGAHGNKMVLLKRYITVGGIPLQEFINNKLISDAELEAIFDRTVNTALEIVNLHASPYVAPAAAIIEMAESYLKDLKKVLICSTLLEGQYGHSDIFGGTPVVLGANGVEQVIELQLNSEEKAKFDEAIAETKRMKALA

The nature of assay [4]: inhibition of 3D7 malaria parasite growth – strain 3D7 (AID 2306).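 Also: 0% = DMSO wells and 100% = chloroquine plus artemisinin control wells.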 The settings on record: P. falciparum 3D7 erythrocytic growth, LDH absorbance, 72 h; at 2 µM; active compounds read high.
Assay [5] addresses Calcium-dependent protein kinase 1 (Plasmodium falciparum (isolate 3D7)) (UniProt P62344). Description: PfCDPK1 kinase inhibitors, biochemical, TCAMS library (AID 1159585; cut-off not given, nearly all actives have IC50 up to about 0.98 µM;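 also: inhibitors leave more ATP so luminescence rises with inhibition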). The settings on record: recombinant PfCDPK1, Kinase-Glo ATP depletion luminescence. (In general: Kinase-Glo measures the ATP left after a reaction by luminescence.)
For assay [6], the target named is Plasmodium falciparum protein kinase 6 (PK6, PF3D7_1337100) (UniProt Q8IDW1). Description: PfPK6 kinase inhibitors, biochemical, TCAMS library (AID 1159586). The settings on record: recombinant PfPK6, Kinase-Glo ATP depletion luminescence.
Plasmodium falciparum protein kinase 6 (PK6, PF3D7_1337100), sequence (Q8IDW1 1-305): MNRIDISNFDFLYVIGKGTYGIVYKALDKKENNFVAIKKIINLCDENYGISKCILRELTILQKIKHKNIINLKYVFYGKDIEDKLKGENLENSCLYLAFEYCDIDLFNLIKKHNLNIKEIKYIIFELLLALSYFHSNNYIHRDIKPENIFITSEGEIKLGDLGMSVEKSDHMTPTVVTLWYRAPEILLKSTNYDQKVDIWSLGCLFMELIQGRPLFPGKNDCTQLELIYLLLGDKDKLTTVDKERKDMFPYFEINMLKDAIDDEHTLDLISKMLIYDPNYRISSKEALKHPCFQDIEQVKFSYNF
The target in assay [7] is Protein kinase 7 (PK7), Plasmodium falciparum 3D7 (PF3D7_0213400) (UniProt Q7YTF7). Description: inhibition of Plasmodium PK7 catalytic activity – biochemical, TCAMS antimalarial set, Kinase-Glo luminescence (AID 1159587). The settings on record: recombinant PfPK7, Kinase-Glo ATP depletion luminescence.
Protein kinase 7 (PK7), Plasmodium falciparum 3D7 (PF3D7_0213400), sequence (Q7YTF7 1-343): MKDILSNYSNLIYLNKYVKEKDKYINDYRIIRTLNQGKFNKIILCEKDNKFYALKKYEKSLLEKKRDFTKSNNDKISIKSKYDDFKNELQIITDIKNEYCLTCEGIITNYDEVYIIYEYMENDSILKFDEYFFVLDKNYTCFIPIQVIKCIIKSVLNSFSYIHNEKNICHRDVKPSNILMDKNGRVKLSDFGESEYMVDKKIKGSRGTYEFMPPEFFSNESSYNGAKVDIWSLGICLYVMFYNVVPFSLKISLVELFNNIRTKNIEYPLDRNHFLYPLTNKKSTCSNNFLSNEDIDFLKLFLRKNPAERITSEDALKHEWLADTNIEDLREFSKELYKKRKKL
In assay [8] the target is Calcium-dependent protein kinase 4 (Plasmodium falciparum (isolate 3D7)) (UniProt Q8IBS5). Description: PfCDPK4 kinase inhibitors, biochemical, TCAMS library (AID 1159588; cut-off not given, nearly all actives have IC50 up to about 0.91 µM). The settings on record: recombinant PfCDPK4, Kinase-Glo ATP depletion luminescence.
Calcium-dependent protein kinase 4 (Plasmodium falciparum (isolate 3D7)), sequence (Q8IBS5 whole entry, looked up): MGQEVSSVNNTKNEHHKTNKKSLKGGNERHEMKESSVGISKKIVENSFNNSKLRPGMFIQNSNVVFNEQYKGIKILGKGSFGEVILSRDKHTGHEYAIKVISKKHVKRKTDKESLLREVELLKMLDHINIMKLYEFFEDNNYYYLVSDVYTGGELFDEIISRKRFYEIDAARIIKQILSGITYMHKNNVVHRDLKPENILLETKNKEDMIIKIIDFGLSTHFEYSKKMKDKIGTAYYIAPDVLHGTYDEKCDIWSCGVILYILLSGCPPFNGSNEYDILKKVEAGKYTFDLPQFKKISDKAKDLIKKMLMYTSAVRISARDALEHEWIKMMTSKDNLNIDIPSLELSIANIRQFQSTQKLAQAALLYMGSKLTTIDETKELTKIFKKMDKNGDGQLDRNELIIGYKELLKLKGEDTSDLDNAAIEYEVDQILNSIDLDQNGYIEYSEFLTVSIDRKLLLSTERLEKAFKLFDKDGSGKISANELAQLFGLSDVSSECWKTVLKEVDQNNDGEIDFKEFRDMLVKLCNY

Structures are written as SMILES. Unmarked numbers belong to inactive results. For some of these results: Potency and affinity values are given separately. The source made the active and inactive calls. Unless noted, no rule for the calls is given here.

Calcium-dependent protein kinase 1 (Plasmodium falciparum (isolate 3D7)), sequence (P62344 whole entry, looked up): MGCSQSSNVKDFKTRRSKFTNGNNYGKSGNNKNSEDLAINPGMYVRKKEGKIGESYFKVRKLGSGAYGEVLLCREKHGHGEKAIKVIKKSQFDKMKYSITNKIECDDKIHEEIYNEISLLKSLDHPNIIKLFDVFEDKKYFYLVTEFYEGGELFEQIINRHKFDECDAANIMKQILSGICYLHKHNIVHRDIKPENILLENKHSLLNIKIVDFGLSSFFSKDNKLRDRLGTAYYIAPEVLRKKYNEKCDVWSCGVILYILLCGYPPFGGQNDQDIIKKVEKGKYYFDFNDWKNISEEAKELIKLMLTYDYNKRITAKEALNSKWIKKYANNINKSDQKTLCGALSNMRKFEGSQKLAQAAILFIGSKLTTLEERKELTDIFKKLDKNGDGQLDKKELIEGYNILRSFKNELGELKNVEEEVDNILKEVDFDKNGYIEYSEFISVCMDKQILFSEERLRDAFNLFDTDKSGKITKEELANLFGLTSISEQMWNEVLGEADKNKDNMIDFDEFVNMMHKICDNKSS

Take `O=C(Nc1ccc(C(F)(F)F)cc1)c1ccc(S(=O)(=O)NC2CCN(CC3CCCCC3)C2)cc1` (stereo not given): the growth inhibition was 16% in assay [1] and 99% (active) in assay [4]. Also, the inhibition in assay [2] is 33%; in assay [3], 5%. The result in assay [5], in assay [6], in assay [7] and in assay [8] was inactive.

In the case of `CN(C)C(=S)N=Nc1c(O)[nH]c2ccc(OC(F)(F)F)cc12`, the growth inhibition in assay [1] was 52% (active); in assay [4] it was 93% (active). Also, the figures for the inhibition in assay [2] and in assay [3] were 36% and 3%, respectively. Moreover, the outcome in assay [5], in assay [6], in assay [7] and in assay [8] was inactive.

For `CCCCCC(C)N=C(Nc1ccc(C#N)cc1O)Nc1ccccc1Br` (stereo not given), the values for the growth inhibition in assay [1] and in assay [4] were 95% (active) and 98% (active), respectively. Further, the inhibition in assay [2] is 2%; in assay [3], -3%. In addition, the result in assay [5], in assay [6], in assay [7] and in assay [8] was inactive.

`O=C(Nc1ccc(Cl)cc1)c1cccc(S(=O)(=O)NC2CCN(CC3CCCCC3)C2)c1` (stereo not given): the figures for the growth inhibition in assay [1] and in assay [4] were 41% and 90% (active), respectively. Besides, the inhibition in assay [2] is 80% (active); in assay [3] it was -2%. In addition, the outcome in assay [5], in assay [6], in assay [7] and in assay [8] was inactive.

For the molecule `NC(=S)Cc1ccc2c(c1)OCO2`, the values for the growth inhibition in assay [1] and in assay [4] were -3% and 96% (active), respectively. The inhibition was 43% in assay [2] and -2% in assay [3]. The outcome in assay [5], in assay [6], in assay [7] and in assay [8] was inactive.

For `Cc1cccc2[nH]c(-c3cccc(-c4ccc(NC(=O)NCc5ccccc5)cc4)c3)nc12`, the growth inhibition is 47% in assay [1] and 101% (active) in assay [4]. The inhibition in assay [2] was 35%; in assay [3], -2%. The outcome in assay [5], in assay [6], in assay [7] and in assay [8] was inactive.

For `N#Cc1ccc(CNCCCCCCCNCc2ccc(-c3ccccc3)cc2)cc1`, the growth inhibition in assay [1] was 10%; in assay [4], 87% (active). In addition, the results for the inhibition in assay [2] and in assay [3] were 19% and 3%, respectively. Also, the result in assay [5], in assay [6], in assay [7] and in assay [8] was inactive.

`O=C(NC1CCN(c2ccc(F)cc2[N+](=O)[O-])CC1)c1cccs1`: the growth inhibition was 91% (active) in assay [1] and 90% (active) in assay [4]. The inhibition in assay [2] is -9%; in assay [3], -1%. Further, the outcome in assay [5], in assay [6], in assay [7] and in assay [8] was inactive.

For `O=C(C1CC1)N1c2ccccc2CCc2ccccc21`, the growth inhibition in assay [1] was 57% (active); in assay [4] it was 98% (active). The inhibition in assay [2] was 40%; in assay [3], 1%. In addition, the outcome in assay [5], in assay [6], in assay [7] and in assay [8] was inactive.

As to `Oc1cc(Nc2ccnc3cc(-c4ccc(CN5CCCCC5)o4)c(Cl)cc23)c(Cl)cc1F`, the growth inhibition in assay [1] is 64% (active); in assay [4], 102% (active). Besides, the inhibition in assay [2] is -10%; in assay [3] it was -5%. Further, the result in assay [5], in assay [6], in assay [7] and in assay [8] was inactive.

On to `N#Cc1ccc(CN2CCC(Oc3ccc(NC(=O)c4cccs4)cc3)CC2)cc1`, for which the growth inhibition in assay [1] is 82% (active); in assay [4] it was 83% (active). For the same molecule, the inhibition was 10% in assay [2] and -3% in assay [3]. In addition, the outcome in assay [5], in assay [6], in assay [7] and in assay [8] was inactive.

In the case of `COc1cc(CN=C(Nc2ccc(-c3ccccc3)cc2)Nc2ccc(C#N)cc2O)cc(OC)c1`, the values for the growth inhibition in assay [1] and in assay [4] were 64% (active) and 95% (active), respectively. In addition, the inhibition is -4% in assay [2] and 5% in assay [3]. Moreover, the result in assay [5], in assay [6], in assay [7] and in assay [8] was inactive.

With `c1ccc(CNCc2cccc(-c3cccc(-c4nc5ccccc5[nH]4)c3)c2)cc1`, the growth inhibition in assay [1] is 38%; in assay [4] it was 102% (active). In addition, the inhibition is 12% in assay [2] and -5% in assay [3]. Further, the outcome in assay [5], in assay [6], in assay [7] and in assay [8] was inactive.

As to `CC(C)CCNc1nc2ccccc2nc1Nc1cccc(C(F)(F)F)c1`, the growth inhibition in assay [1] is 99% (active); in assay [4], 98% (active). Moreover, the inhibition in assay [2] is 12%; in assay [3], 1%. The result in assay [5], in assay [6], in assay [7] and in assay [8] was inactive.

As to `CCn1c(Cc2ccccc2)nnc1SCC(=O)N1c2ccccc2Sc2ccccc21`, the growth inhibition in assay [1] is 96% (active); in assay [4], 99% (active). Also, the inhibition in assay [2] is -8%; in assay [3], -1%. Moreover, the result in assay [5], in assay [6], in assay [7] and in assay [8] was inactive.

Regarding `COc1ccc(CNC(=O)NC2CCN(c3ccnc(Nc4ccc(F)cc4)n3)CC2)cc1`, the growth inhibition was 4% in assay [1] and 87% (active) in assay [4]. The inhibition in assay [2] is 16%; in assay [3] it was -6%. The result in assay [5], in assay [6], in assay [7] and in assay [8] was inactive.

Consider `O=C(c1cccc(-c2noc(C(F)(F)F)n2)c1)N1CCN(c2ccncc2)CC1`, for which the values for the growth inhibition in assay [1] and in assay [4] were 56% (active) and 90% (active), respectively. Moreover, the inhibition in assay [2] is 14%; in assay [3] it was 3%. Moreover, the result in assay [5], in assay [6], in assay [7] and in assay [8] was inactive.

In the case of `c1ccc(Oc2ccc(Nc3ccnc4cc(-c5ccc(CN6CCCCC6)o5)ccc34)cc2)nc1`, the growth inhibition is 100% (active) in assay [1] and 101% (active) in assay [4]. Moreover, the figures for the inhibition in assay [2] and in assay [3] were 18% and -4%, respectively. Besides, the outcome in assay [5], in assay [6], in assay [7] and in assay [8] was inactive.

For `O=C(Cn1c(CCc2cccc(F)c2F)cc(=O)c2ccccc21)N(CCN1CCCCC1)Cc1ccc(-c2ccc(C(F)(F)F)cc2)cc1`, the growth inhibition in assay [1] is 59% (active); in assay [4] it was 101% (active). Further, the inhibition in assay [2] is 9%; in assay [3], -6%. Moreover, the result in assay [5], in assay [6], in assay [7] and in assay [8] was inactive.

For the molecule `N#Cc1ccnc(-c2ccc(CNC3CCN(CC4Cn5c(=O)ccc6ccc(F)c4c65)CC3)cc2)c1` (stereo not given), the growth inhibition is 41% in assay [1] and 88% (active) in assay [4]. In addition, the inhibition in assay [2] was 24%; in assay [3], 2%. Moreover, the outcome in assay [5], in assay [6], in assay [7] and in assay [8] was inactive.
